Measured values as given in PubChem BioAssay (NCATS).
Inconclusive results are not listed. Active and inactive are the calls of the source. Calls come from the whole dose curve; as a rule, active = well fitted curve in the direction sought with a large enough effect; inconclusive = small, poorly fitted or top-dose-only effect, or another doubt; inactive = no such curve, though single readings can be large; an effect the other way counts as inactive or inconclusive.

Columns and labels:
CRL-7250 = normal cell line; assay: Cytotoxic Profiling of Annotated Libraries Using Quantitative High-Throughput Screening (AID 1296008); conditions: Five cell lines viability, CellTiter-Glo ATP luminescence, 48-72 h; max response: stronger effect = lower value; note: nearly all actives have a fitted effect of over 60% in size; for max response: % is set by controls: 0 for no effect and ±100 for the full control effect
Procedure, shortened: (§1)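 Cells exposed to compounds for 48 or 72 hr at 37 degrees Celsius. Viability read as ATP-coupled luminescence with CellTiter-Glo after 10 min at room temperature.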

HEK293 = assay: as above; conditions: Five cell lines viability, CellTiter-Glo ATP luminescence, 48-72 h; max response: stronger effect = lower value
Procedure, shortened: as §1

HaCat = assay: as above; conditions: Five cell lines viability, CellTiter-Glo ATP luminescence, 48-72 h; max response: stronger effect = lower value
Procedure, shortened: as §1

KB-3-1 = assay: as above; conditions: Five cell lines viability, CellTiter-Glo ATP luminescence, 48-72 h; max response: stronger effect = lower value
Procedure, shortened: as §1

NIH3T3 [1] = assay: as above; conditions: Five cell lines viability, CellTiter-Glo ATP luminescence, 48-72 h; max response: stronger effect = lower value
Procedure, shortened: as §1

NIH3T3 [2] = assay: qHTS assay to identify novel small-molecules to repurpose for Merkel cell carcinoma treatment (AID 1296009); conditions: MCC and control cell lines, CellTiter-Glo viability, 72 h; at 44.8 µM (top of the series) unless noted; note: nearly all actives have a fitted effect of over 60% in size
Procedure, shortened: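 Dose-response viability screen; 72 hr exposure at 37 degree celsius; CellTiter-Glo added, 10 min room temperature, luminescence read; RLUs scaled between no-cell and DMSO wells.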

C33A = assay: Primary qHTS to identify gynecologic anti-cancer compounds using libraries of approved drugs and bioactive compounds (AID 1345084); conditions: Gynecologic cancer cell panel viability, ATPlite luminescence, 48 h; series mostly up to 57.5 µM; note: % is set by controls: 0 for no effect and ±100 for the full control effect; nearly all actives have a fitted effect of over 55% in size
Procedure, shortened: (§2)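 Cells, 1,000 per well, plated 16 h, then exposed 48 h at 37 C to compounds. Viability by ATPlite luminescence after 15 min at room temperature.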

CAOV3 = assay: as above; conditions: Gynecologic cancer cell panel viability, ATPlite luminescence, 48 h; series mostly up to 57.5 µM
Procedure, shortened: as §2

CASKI = assay: as above; conditions: Gynecologic cancer cell panel viability, ATPlite luminescence, 48 h; series mostly up to 57.5 µM
Procedure, shortened: as §2

Es-2 = assay: as above; conditions: Gynecologic cancer cell panel viability, ATPlite luminescence, 48 h; series mostly up to 57.5 µM
Procedure, shortened: as §2

HeLa = assay: as above; conditions: Gynecologic cancer cell panel viability, ATPlite luminescence, 48 h; series mostly up to 57.5 µM
Procedure, shortened: as §2

Hek293T = assay: as above; conditions: Gynecologic cancer cell panel viability, ATPlite luminescence, 48 h, control line for the selectivity index; series mostly up to 57.5 µM
Procedure, shortened: as §2

JEG-3 = assay: as above; conditions: Gynecologic cancer cell panel viability, ATPlite luminescence, 48 h; series mostly up to 57.5 µM
Procedure, shortened: as §2

OV90 = assay: as above; conditions: Gynecologic cancer cell panel viability, ATPlite luminescence, 48 h; series mostly up to 57.5 µM
Procedure, shortened: as §2

CC(/C=C/C=C(\C)C(=O)O[C@@H]1O[C@H](CO[C@@H]2O[C@H](CO)[C@@H](O)[C@H](O)[C@H]2O)[C@@H](O)[C@H](O)[C@H]1O)=C\C=C\C=C(C)\C=C\C=C(/C)C(=O)O[C@@H]1C[C@](O)(C(=O)O)C[C@@H](O)[C@H]1OC(=O)/C=C/c1ccc(O)c(O)c1
inactive: max response (CRL-7250) -12.4% | max response (HEK293) 2.1% | max response (HaCat) 1.58% | max response (KB-3-1) 5.86% | outcome (NIH3T3 [1]) | outcome (NIH3T3 [2]) inactive [at 9.27 µM] | activity change, negative = cytotoxicity (C33A) 17.9% [at 11.6 µM] | activity change, negative = cytotoxicity (CAOV3) -20% [at 11.6 µM] | activity change, negative = cytotoxicity (CASKI) 21.7% [at 11.6 µM] | activity change, negative = cytotoxicity (Es-2) 1.04% [at 11.6 µM] | activity change, negative = cytotoxicity (HeLa) 2.81% [at 11.6 µM] | activity change, negative = cytotoxicity (Hek293T) -2.06% [at 11.6 µM] | activity change, negative = cytotoxicity (JEG-3) 7.27% [at 11.6 µM] | activity change, negative = cytotoxicity (OV90) 8.2% [at 11.6 µM]

CC/C=C\[C@H](O)[C@H](O)C1=C(C)C(=O)[C@]2(O1)C(=O)N[C@@](O)(C(=O)c1ccccc1)[C@@H]2O
inactive: outcome (CRL-7250) | max response (HEK293) 2.91% | max response (HaCat) -6.31% | outcome (KB-3-1) | outcome (NIH3T3 [1]) | outcome (NIH3T3 [2]) inactive [at 17.4 µM] | Potency (C33A) | Potency (CAOV3) | outcome (CASKI) | Potency (Es-2) | Potency (HeLa) | Potency (Hek293T) | Potency (JEG-3) | Potency (OV90)

C/C(=C\C1CCC(C)C2CCC3(C)OC123)C(=O)O (centres undefined)
inactive: max response (CRL-7250) -0.564% | max response (HEK293) -3.45% | max response (HaCat) 4.2% | max response (KB-3-1) 8.09% | outcome (NIH3T3 [1]) | outcome (NIH3T3 [2]) | Potency (C33A) | Potency (CAOV3) | outcome (CASKI) | Potency (Es-2) | Potency (HeLa) | Potency (Hek293T) | Potency (JEG-3) | Potency (OV90)

CC1=C2C(=O)C=C(CO)C2C2OC(=O)C(CS(=O)(=O)O)C2C(OC(=O)Cc2ccc(O)cc2)C1 (centres undefined)
inactive: outcome (CRL-7250) | max response (HEK293) -5.22% | max response (HaCat) -1.36% | max response (KB-3-1) -6.7% | outcome (NIH3T3 [1]) | outcome (NIH3T3 [2]) inactive [at 17.4 µM] | Potency (C33A) | Potency (CAOV3) | outcome (CASKI) | Potency (Es-2) | Potency (HeLa) | Potency (Hek293T) | Potency (JEG-3) | Potency (OV90)

C=C(C)[C@@H]1CC[C@]2(CO)CC[C@]3(C)[C@H](CC[C@@H]4[C@@]5(C)CC[C@H](O)C(C)(C)[C@@H]5CC[C@]43C)[C@@H]12
inactive: max response (CRL-7250) 1.98% | max response (HEK293) 3.79% | max response (HaCat) 2.42% | outcome (KB-3-1) | outcome (NIH3T3 [1]) | outcome (NIH3T3 [2]) inactive [at 17.4 µM] | Potency (C33A) | Potency (CAOV3) | outcome (CASKI) | Potency (Es-2) | Potency (HeLa) | Potency (Hek293T) | Potency (JEG-3) | Potency (OV90)

CN1C(=O)N(c2cc(Cl)cc(Cl)c2)C(=O)[C@@]1(C)Cc1ccc(Br)cc1
inactive: max response (CRL-7250) -11.1% | max response (HEK293) -15.8% | max response (HaCat) -27.7% | max response (KB-3-1) 3.14% | outcome (NIH3T3 [1]) | outcome (NIH3T3 [2]) | Potency (C33A) | Potency (CAOV3) | outcome (CASKI) | Potency (Es-2) | Potency (HeLa) | Potency (Hek293T) | Potency (JEG-3) | Potency (OV90)

O=S(=O)(O)c1ccc(Nc2ncnc3c2ncn3[C@@H]2O[C@H](CO)[C@@H](O)[C@H]2O)cc1
inactive: outcome (CRL-7250) | max response (HEK293) -6.97% | max response (HaCat) -25.7% | outcome (KB-3-1) | outcome (NIH3T3 [1]) | outcome (NIH3T3 [2]) | Potency (C33A) | Potency (CAOV3) | outcome (CASKI) | Potency (Es-2) | Potency (HeLa) | Potency (Hek293T) | Potency (JEG-3) | Potency (OV90)

Nc1nc2c(nc(Sc3ccc(Cl)cc3)n2[C@@H]2O[C@@H]3COP(=O)(O)O[C@H]3[C@H]2O)c(=O)[nH]1
inactive: max response (CRL-7250) 1.71% | max response (HEK293) 1.54% | max response (HaCat) -3.37% | outcome (KB-3-1) | outcome (NIH3T3 [1]) | outcome (NIH3T3 [2]) | Potency (C33A) | Potency (CAOV3) | outcome (CASKI) | Potency (Es-2) | Potency (HeLa) | Potency (Hek293T) | Potency (JEG-3) | Potency (OV90)

C=C1CCC2C(C)(C(=O)OC)CCCC2(C)C1CCC1=CCOC1=O (centres undefined)
inactive: max response (CRL-7250) 3.38% | max response (HEK293) 2.4% | max response (HaCat) 1% | outcome (KB-3-1) | outcome (NIH3T3 [1]) | outcome (NIH3T3 [2]) | Potency (C33A) | Potency (CAOV3) | outcome (CASKI) | Potency (Es-2) | Potency (HeLa) | Potency (Hek293T) | Potency (JEG-3) | Potency (OV90)

C[C@@]1(O)[C@H](O)[C@@H](CO)O[C@H]1n1cnc2c(=O)[nH]c(N)nc21
inactive: max response (CRL-7250) 0.111% | max response (HEK293) 0.681% | max response (HaCat) -4.96% | outcome (KB-3-1) | outcome (NIH3T3 [1]) | outcome (NIH3T3 [2]) | Potency (C33A) | Potency (CAOV3) | outcome (CASKI) | Potency (Es-2) | Potency (HeLa) | Potency (Hek293T) | Potency (JEG-3) | Potency (OV90)

CCNC(=O)OC1CCN(c2nncc3cc(OC)c(OC)cc23)CC1
inactive: max response (CRL-7250) -1.25% | max response (HEK293) 2.54% | max response (HaCat) -16.1% | outcome (KB-3-1) | outcome (NIH3T3 [1]) | outcome (NIH3T3 [2]) | Potency (C33A) | Potency (CAOV3) | outcome (CASKI) | Potency (Es-2) | Potency (HeLa) | Potency (Hek293T) | Potency (JEG-3) | Potency (OV90)
